# Screens deposited in PubChem by The Scripps Research Institute Molecular Screening Center.
# SRC2 inh: inhibits human steroid receptor coactivator 2; Q15596; HEK293 GAL4-SRC2 luciferase reporter, luminescence; inhibition, % at 9 µM; 370,000 compounds, 0.17% hits; AID 651957;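 active means inhibition above the mean inhibition of all tested compounds plus 3 SD, set per campaign, cut at about 52% in these data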;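 further: 0% = DMSO treated cells and 100% = cells given Gossypol at 36 µM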
# NR5A2 inv ag: inverse agonists of human LRH-1 (NR5A2) | O00482 | HEK293T StAR-luciferase reporter, LRH-1 transfected, 24 h | inhibition, % at 3.6 µM | 360,000 compounds, 0.13% hits;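 active means inhibition above the mean inhibition of all tested compounds plus 3 SD, cut at about 73% in these data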;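 further: 0% = DMSO wells and 100% = reporter-only cells lacking LRH-1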
# Target sequence (O00482 whole entry, looked up): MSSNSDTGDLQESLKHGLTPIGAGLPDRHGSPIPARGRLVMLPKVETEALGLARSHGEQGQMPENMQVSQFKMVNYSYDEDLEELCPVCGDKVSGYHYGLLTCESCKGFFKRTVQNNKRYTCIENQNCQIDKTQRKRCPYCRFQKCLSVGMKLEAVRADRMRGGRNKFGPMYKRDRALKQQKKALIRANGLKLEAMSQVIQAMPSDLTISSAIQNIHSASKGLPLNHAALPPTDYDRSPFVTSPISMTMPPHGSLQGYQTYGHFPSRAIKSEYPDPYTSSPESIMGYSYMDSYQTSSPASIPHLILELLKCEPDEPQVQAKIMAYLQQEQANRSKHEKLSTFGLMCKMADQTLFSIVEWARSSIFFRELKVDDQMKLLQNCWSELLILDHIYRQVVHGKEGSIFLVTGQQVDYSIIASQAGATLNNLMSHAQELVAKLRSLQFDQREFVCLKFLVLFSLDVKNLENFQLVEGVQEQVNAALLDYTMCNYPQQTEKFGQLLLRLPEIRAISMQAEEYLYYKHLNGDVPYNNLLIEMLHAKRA
# COUP-TFII inh: blocks human COUP-TFII nuclear receptor; P24468; HEK293T NGFI-A luciferase reporter, luminescence; inhibition, % at 8.6 µM; 370,000 compounds, 0.7% hits; AID 686940;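 active means inhibition above a per-plate cutoff, mean inhibition of test wells between control levels plus 3 SD, cut at about 38% in these data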;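 further: cells cotransfected with COUP-TFII expression vector driving the NGFI-A reporter; 0% = median of COUP-TF2 test wells and 100% = reporter-only cells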
# SRC1 inh: inhibits human SRC1 coactivator; Q15788; inhibition, % at 3.6 µM; 360,000 compounds, 0.12% hits; HEK293 GAL4-SRC1 luciferase reporter, luminescence;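 active means inhibition above the campaign mean plus 3 SD, with each screening campaign given its own cutoff, cut at about 60% in these data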;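 further: 0% = DMSO treated cells and 100% = gossypol at 36 µM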
# NCOA3 inh: inhibitors of human steroid receptor coactivator 3 (SRC3); Q9Y6Q9; HEK293 GAL4-SRC3 luciferase reporter, luminescence; inhibition, % at 3.6 µM; 360,000 compounds, 0.17% hits; AID 588352;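 active means inhibition above a per-campaign cutoff, the mean of all compounds plus 3 SD, cut at about 60% in these data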;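 further: 0% = DMSO-treated cells and 100% = gossypol-treated cells at 36 µM; higher means less SRC3-driven luciferase light from the GAL4 reporter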
# GalR3 antagonist: human GalR3 antagonism | inhibition, % at 3 µM | O60755 | HEK293 GalR3-CNG cAMP membrane potential fluorescence; galR3 body fused to GalR1 C-terminus | 360,000 compounds, 0.44% hits;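 active means inhibition above the screen-wide average plus 3 SD, cut at about 13% in these data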;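 further: forskolin and galanin both at EC90 stimulate the cells; cAMP rise reported by CNG channel membrane potential dye signal; 0% = forskolin plus galanin with DMSO and 100% = forskolin alone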
# GalR3 antag conf: confirmation of human galanin receptor 3 antagonists | shares compounds with GalR3 antagonist | HEK293 GalR3 CNG cAMP biosensor, membrane potential fluorescence; galR3 fused to GalR1 carboxy tail; challenged with forskolin and galanin at EC90 | inhibition, % at 3 µM | 1,600 compounds, 59% hits;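 active means inhibition above the primary screen's cutoff, the mean inhibition of all screened compounds plus 3 SD, cut at about 13% in these data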;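 further: 0% = forskolin plus galanin and 100% = forskolin alone with DMSO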
# CNG parental: counter-screen for GalR3 antagonists: nonspecific agonists in parental HEK-CNG cells. shares compounds with GalR3 antagonist. HEK293-CNG parental cells, cAMP membrane potential fluorescence; normalised: DMSO wells 0%, forskolin wells 100%. activation, % at 3 µM. 1,600 compounds, 10% hits; in the data active means activation above about 1.3%
# VP16 Luc counter: VP16 inhibition counter-screen for COUP-TFII | shares compounds with COUP-TFII inh | HEK293 Gal4-VP16 luciferase reporter, luminescence | inhibition, % at 8.5 µM | 2,500 compounds, 25% hits | AID 687007; in the data active means inhibition above about 13%
# NR2F2 inh conf: confirmation of human COUP-TFII (NR2F2) inhibitors; inhibition, % at 8.5 µM; 2,500 compounds, 45% hits; AID 687008; HEK293 NGFI-A luciferase reporter, luminescence; shares compounds with COUP-TFII inh;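 active means mean inhibition over three repeats above a set limit taken from the earlier primary screen, cut at about 38% in these data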;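 further: 100% = cells given the luciferase reporter alone without the COUP-TF2 vector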
# Active calls of the source: *; . = not tested or not shown; ! = not active in a repeat. Compounds with a hit are over-represented: about 1.1% of the library has one in this group of screens.
SMILES,SRC2 inh,NR5A2 inv ag,COUP-TFII inh,SRC1 inh,NCOA3 inh,GalR3 antagonist,GalR3 antag conf,CNG parental,VP16 Luc counter,NR2F2 inh conf
O=C(Nc1ccc(Cl)cc1Cl)O[C@@H]1CC[C@@]23CCCN2C(=O)CCC[C@H]3C1,.,.,-12.3,.,.,.,.,.,.,.
COc1ccc(CNS(=O)(=O)c2cc(Br)ccc2Br)c(OC)c1,-16.3,.,10.6,.,.,-6.4,.,.,.,.
CC(C)Oc1ncnc2c1[nH]c1ccccc12,2.3,16.4,38.1*,-9.2,-12.3,19.4*,6.0,-0.4,-52.7,24.8
C=C(C)C1CC=C(CN2CCC(O)CC2)CC1 (stereo not drawn),3.5,8.1,-15.0,14.9,-13.3,-2.2,.,.,.,.
Fc1ccc(COc2ccc(Br)cc2CNCc2ccncc2)cc1,19.3,0.8,-0.1,5.2,-4.1,-7.0,.,.,.,.
O=C(c1cc(COc2ccc3ncccc3c2)on1)N1CCCC1,-12.7,4.3,45.6*,-8.0,1.3,100.7*,30.1*,-0.3,-40.2,23.9
COc1cccc(CN(C)C(=O)c2cccc(S(=O)(=O)N3CCN(Cc4ccccc4)CC3)c2)c1OC,-1.4,8.9,18.3,-16.0,18.8,-3.4,.,.,.,.
Cc1[nH]cnc1C(=O)N/N=C/c1ccc([N+](=O)[O-])s1,-8.1,14.8,-16.6,-24.4,-55.1,-10.9,.,.,.,.
CN(C)S(=O)(=O)N1CCC(Oc2cccc(C(=O)NC3CCCCC3)c2)CC1,35.9,18.1,56.8*,34.3,15.0,14.2*,62.2*,-0.3,-3.7,40.5*
CCNC(=O)OCCC12CC3CC(CC(C3)C1)C2,-21.6,-6.1,-1.5,-8.3,11.1,-0.8,.,.,.,.
CCOC(=O)c1ccc(NC(=O)Nc2nc3ccccc3s2)cc1,-21.4,13.4,13.0,-1.7,-3.5,-3.4,.,.,.,.
COc1ccc(Br)cc1S(=O)(=O)NNC(=O)c1c(C)nc2ccccn12,-17.6,-7.1,4.5,10.6,10.7,-2.2,.,.,.,.
COc1cccc(N2CCN(c3ncnc4c3[nH]c3ccc(F)cc34)CC2C)c1 (stereo not drawn),81.3*,89.2*,90.8*,84.7*,87.3*,36.6*,78.9*,0.7,92.3*,108.5*
Cc1cccc(Cl)c1NC(=O)N1CCCN(c2nc3ccc(Cl)cc3s2)CC1,6.9,14.4,48.8*,23.4,21.6,82.4*,102.7*,-0.5,-20.2,41.2*
CC(C)(C)C1=C(C#N)C(c2cc3c(cc2Br)OCO3)C(C#N)=C(N)O1 (stereo not drawn),-2.8,-12.0,-23.4,-3.8,-1.2,.,-3.2,0.3,.,.
CC(C)Cc1ccc(CN2CCCC(NC(=O)c3ccnn3C)C2)cc1 (stereo not drawn),23.2,5.5,45.7*,-1.2,11.8,32.0*,0.2,0.2,-6.7,18.3
c1ccc(CN2CCC(N3CCN(Cc4ccc5c(c4)OCO5)CC3)CC2)cc1,17.0,22.9,37.6*,-14.8,4.7,40.4*,-0.3,6.0*,0.8,7.7
Cc1csc2ncnc(NCCc3ccccn3)c12,8.4,33.6,67.8*,30.5,9.4,96.8*,83.9*,-0.2,1.9,48.2*
O=S1(=O)N[C@H](Cc2ccccc2)COc2cccc(N3CCCCC3)c21,2.5,.,10.1,.,.,-6.1,.,.,.,.
Cc1ccc(NS(=O)(=O)c2ccc(C(=O)NC3CCN(Cc4ccccc4)CC3)cc2)cc1,-1.4,38.3,63.9*,31.4,21.5,90.5*,103.2*,0.6,1.0,49.5*
CCC1NC(=O)c2cccnc2-n2c1nc1ccc(OC)cc1c2=O (stereo not drawn),-9.5,-0.9,-1.2,-15.7,-13.8,-8.1,.,.,.,.
O=C(O)c1ccccc1C(=O)OCCc1cc2ccccc2c(=O)o1,0.0,3.5,-13.3,-3.9,-12.4,-1.6,.,.,.,.
CCOc1ccc(Oc2ccccc2NC(=O)CSCC(=O)Nc2cc(C)on2)cc1,13.2,23.3,50.5*,-1.5,17.6,40.2*,72.8*,-0.4,4.5,38.0*
CCC(C)Cn1c(C)nc2ccccc21 (stereo not drawn),12.2,9.8,7.6,12.2,8.1,-4.2,.,.,.,.
O=C(/C=C(\Nc1cccc(Cl)c1)c1ccccc1)c1ccccc1,-36.5,.,-26.9,.,.,-4.6,.,.,.,.
SMILES,SRC2 inh,NR5A2 inv ag,COUP-TFII inh,SRC1 inh,NCOA3 inh,GalR3 antagonist,GalR3 antag conf,CNG parental,VP16 Luc counter,NR2F2 inh conf
CCN(CC)S(=O)(=O)c1ccc(Cl)c(NC(=O)COC(=O)c2cccn2C)c1,-5.2,-15.8,38.5*,-25.8,13.4,64.9*,-2.4,0.0,-11.3,5.9
O=S(=O)(NCc1ccncc1)c1ccc(Br)s1,19.9,27.7,63.4*,32.6,22.6,104.8*,116.3*,-0.1,6.7,53.8*
O=C(CCCN1C(=O)/C(=C/c2ccccc2Cl)SC1=S)Nc1ccccn1,68.8*,30.3,40.5*,20.2,14.6,-9.0,.,.,6.2,25.2
O=C(Nc1ccc(F)cc1)c1ccc(CN2CCc3ccccc3C2)cc1,19.1,15.2,45.3*,19.6,-1.6,102.8*,104.2*,0.1,-41.0,34.1
Cc1cc(/C=C2/C(=O)NN(c3ccccc3)C2=O)c(C)n1-c1cccc(O)c1,-22.5,-26.8,40.6*,21.8,25.7,0.5,.,.,-62.5,39.2*
CCN=C1NC(c2ccc(C(F)(F)F)cc2)C(C(=O)OC)=C(C)N1Cc1ccccc1C(F)(F)F (stereo not drawn),-8.3,.,4.8,.,.,-1.2,.,.,.,.
Cn1ccc2ccc(-c3ccc4c(c3)[C@]3(CCC[C@@H](OCc5ccccc5)[C@@H]3NC(=O)CCc3ccccc3)C(=O)N4Cc3ccccc3)cc21,-14.3,.,-9.9,.,.,.,.,.,.,.
Cc1cc(C(=O)CSc2nc(N)cc(=O)[nH]2)c(C)n1-c1ccc(OC(F)F)cc1,12.4,23.6,53.2*,-9.3,17.2,14.4*,97.9*,-0.2,-2.5,54.4*
Cc1cn(C2CC(O)C(O)C(CO)O2)c(=O)[nH]c1=O (stereo not drawn),-14.2,-4.7,3.6,3.8,-16.5,-5.9,.,.,.,.
CCCC(=O)Nc1nc(-c2ccc3c(c2)OCCO3)cs1,-105.8,-152.7,-18.7,-92.4,-96.4,-2.3,.,.,.,.
CCCCCCCCN1C(=O)[C@H](CC(=O)N2CCN(C(=O)c3ccco3)CC2)C[C@@]2(C(=O)OC)CC(C)(C)CC=C12,4.6,-14.9,18.9,.,.,-5.5,.,.,.,.
CCCCCCCCCC[n+]1cccc2c3ccccc3ccc21,43.8,90.0*,82.9*,58.4,81.5*,49.8*,50.6*,8.2*,19.6*,81.6*
